We go through 93 molecules from PubChem BioAssay AID803 (The Scripps Research Institute Molecular Screening Center, 2007).

Each structure is given as a SMILES string. In all, about 140,000 compounds went through this assay and about 680 (0.49%) were called active. Only a selection was taken, and actives are over-represented in it overall. Values without a mark were called inactive. No stated cut-off is given here; in the data, active means activation above about 5% (passing the limit was not always enough); inactive means the rest.

Chain of Galanin receptor type 2 (Homo sapiens) (O43603 whole entry, looked up): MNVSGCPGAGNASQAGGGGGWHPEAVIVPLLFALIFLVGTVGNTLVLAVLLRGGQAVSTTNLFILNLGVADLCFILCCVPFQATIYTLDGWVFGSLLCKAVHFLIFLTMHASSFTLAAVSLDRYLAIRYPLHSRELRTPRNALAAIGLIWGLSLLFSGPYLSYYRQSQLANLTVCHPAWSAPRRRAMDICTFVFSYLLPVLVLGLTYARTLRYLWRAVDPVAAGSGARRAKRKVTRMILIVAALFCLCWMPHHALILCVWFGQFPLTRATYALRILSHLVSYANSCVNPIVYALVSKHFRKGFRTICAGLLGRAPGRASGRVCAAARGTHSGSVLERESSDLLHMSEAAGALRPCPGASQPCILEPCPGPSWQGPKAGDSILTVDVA

The assay addresses Galanin receptor type 2 (Homo sapiens) (UniProt O43603). As to the kind of experiment: human galanin receptor 2 activators – cell-based, primary screen (AID 803).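 Further: 0% = vehicle buffer wells and 100% = reference agonist at full effect.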 Particulars: GALR2-expressing cells, agonist activation read-out; at 5.6 µM; stronger effect = higher value.
For `Cc1cccc2cc(CN(Cc3cccs3)C(c3nnnn3C3CCCC3)C(C)C)c(=O)[nH]c12` (stereo not drawn), the activation is -1.34%.
Turning to `CCCCCOc1ccc(CSC2=NCCN2)cc1[N+](=O)[O-]`, the activation was 0.31%.
In the case of `Cc1cccc(C(=O)NC(=S)N2CCN(c3ccc([N+](=O)[O-])cc3)CC2)c1` it was 0.09%; in that of `CCC(c1nnnn1C1CCCC1)N(Cc1cccs1)Cc1cc2cccc(C)c2[nH]c1=O` (stereo not drawn), -1.09%.
As to `COc1cc(NC(=S)NCCSc2ccc(C)cc2)cc(OC)c1`, the activation is -1.5%.
`C/C(CC(=O)Nc1cccc(F)c1)=N\NC(=O)C(=O)NC1CCCCC1`: the activation is -0.33%.
Turning to `COc1cc(NS(=O)(=O)c2ccc(N=Cc3c(C)[nH]n(-c4ccccc4)c3=O)cc2)nc(OC)n1`, the activation is -4.11%.
As for `O=C(O)c1cccc(N2C(=O)Nc3ccccc3N2O)c1`, the activation was -0.65%.
`O=C(Nc1cccc(NC(=O)N2CCN(c3ccccc3)CC2)c1)N1CCN(c2ccccc2)CC1`: the activation is -2.65%.
Turning to `CC(=O)c1sc(N/N=C\c2ccc(C)cc2)nc1C`, the activation is 2.02%.
In the case of `CCCCN1C(=O)c2ccc(C(=O)Nc3ccc(S(=O)(=O)N(C)C)cc3)cc2C1=O` it was -1.35%.
Consider `Cc1ccccc1C(CC(=O)c1cccs1)C(C#N)C#N` (stereo not drawn), for which the activation is -0.23%.
As for `CN1OC(COC(=O)c2ccc(Cl)cc2)CC1c1ccccc1` (stereo not drawn), the activation was -1.93%.
As to `COc1cccc(C(=O)c2cc3ccc(O)cc3oc2=O)c1`, the activation is 2.29%.
In the case of `COc1cc(CN2CC(C)CC(C)C2)cc([N+](=O)[O-])c1O` (stereo not drawn) it was 0.36%; in that of `Cc1[nH]c2ccccc2c1/C=N\NC(=O)Cn1nnc(-c2ccccc2)n1`, 5.32% (active); in that of `CCOc1ccccc1NC(=O)CCc1ccc(C)o1`, -0.84%.
On to `CCN(CC)c1nc(-c2ccccc2)cc(C(F)(F)F)c1C#N`, for which the activation is 14.6% (active).
In the case of `Cc1ccc2nc(NC(=O)C3CCN(S(=O)(=O)c4ccc5c(c4)oc(=O)n5C)CC3)sc2c1`, the activation was -1.18%.
On to `O=S(=O)(c1ccc(F)cc1)N1CCN(C(=S)NC2CCCC2)CC1`, for which the activation was -1.23%.
For the molecule `CC(Oc1ccccc1)C(=O)Nc1oc(-c2ccco2)c(-c2ccco2)c1C#N` (stereo not drawn), the activation is -0.85%.
Turning to `COC(=O)C1=CN(C)C=C(C(=O)OC)C1c1ccc(Cl)cc1Cl`, the activation is 7.44% (active).
Turning to `COC(=O)CNC(=O)c1ccccc1[N+](=O)[O-]`, the activation is -2.69%.
As for `Cc1ccc(-c2cc(C(=O)NCc3cn(C)nc3C)c3cc(Br)ccc3n2)cc1`, the activation is 5.13% (active).
In the case of `CC/C(C)=N/Nc1nc2sc3c(c2c(=O)[nH]1)CC(C)(C)OC3` it was 25.2% (active); in that of `CCc1ccc(Oc2coc3cc(OC(=O)c4cc5ccccc5oc4=O)ccc3c2=O)cc1`, 0.76%.
On to `O=c1oc2cc(O)ccc2cc1-c1ccc(F)cc1`, for which the activation was 14.9% (active).
In the case of `O=S(=O)(O)c1nc2ccccc2n1Cc1ccc(Cl)cc1` it was -2.3%.
In the case of `O=C1N(c2ccc(Cl)cc2)C(c2ccc(Cl)cc2)N2CCCN12` (stereo not drawn) it was -0.59%; in that of `CN(C)S(=O)(=O)c1cccc(NC(=S)N/N=C/C(=O)c2ccccc2)c1`, 0.25%; in that of `CCOc1cc(C2C(C(=O)OC)=CN(C3CCCC3)C=C2C(=O)OC)cc(Br)c1O`, 2.25%.
`CCC(CC)C(=O)N1CCN(c2cccc(C)c2C)CC1`: the activation is -1.21%.
With `CCCCOc1ccc(C(=O)NCC(=O)OCC(=O)N2CCN(S(=O)(=O)c3ccc(C)cc3C)CC2)cc1`, the activation is 7.56% (active).
Take `O=C(Cn1nnc(-c2ccccc2)n1)N/N=C/c1ccc(-c2ccc(Cl)cc2)o1`: the activation is -0.89%.
The figure for `COc1ccc(Nc2cc(C)nc(-n3nc(C)cc3C)n2)cc1` is 0.3%; for `Cc1nn(-c2ccccc2)c(NC(=O)c2cccs2)c(-c2ccc(Cl)cc2)c1=O` it is -0.28%; for `Cc1cccn2c(=O)c3cc(C#N)c(=NC(=O)c4cccnc4)n(CC4CCCO4)c3nc12` (stereo not drawn) it is 7.52% (active).
Regarding `COc1ccc(C(=O)CN2C(=O)NC(C)(c3ccc(C)cc3)C2=O)cc1OC` (stereo not drawn), the activation was 10.3% (active).
For `Cc1ccc(-c2cc(N)on2)cc1`, the activation is -1.6%.
As to `Cc1ccc(-c2cn3cc([N+](=O)[O-])ccc3n2)cc1`, the activation was -1.19%.
Consider `COc1ccc(C2CC(c3ccccc3)=NN2C(=O)c2ccc(Cl)c([N+](=O)[O-])c2)cc1` (stereo not drawn), for which the activation is 4.95% (active).
With `Cc1ccc(S(=O)(=O)N2CCN(CC(=O)N/N=C/c3cc([N+](=O)[O-])ccc3Cl)CC2)cc1`, the activation is -0.78%.
In the case of `FC(F)(F)c1cc(-c2cccs2)nc(NCc2ccco2)n1`, the activation is -1.85%.
Take `Cc1cccn2c(=O)c3cc(C(=O)N4COCC4(C)C)n(C)c3nc12`: the activation is 0.31%.
For the molecule `CC(C)(C)c1ccc(C(=O)NCCn2c(N)c(C#N)c3nc4ccccc4nc32)cc1`, the activation is 6.59% (active).
On to `CC(C)C(=O)Nc1cccc(NC(=O)c2ccc([N+](=O)[O-])cc2Cl)c1`, for which the activation is 7.57% (active).
As to `COc1cc(SC#N)ccc1N=Cc1c(C)[nH]n(-c2ccc(C)cc2)c1=O`, the activation was 17.6% (active).
`CCCn1nc(NS(=O)(=O)c2ccccc2)c2cc3cc(C)ccc3nc21`: the activation was -2.05%.
Turning to `O=C1COc2ccc(NC(=O)N3CCN(c4ccc(F)cc4)CC3)cc2N1`, the activation is 12.7% (active).
On to `Cc1nc2nc(SCC(=O)NCc3ccco3)nn2c(C)c1Cc1ccccc1`, for which the activation is 0.05%.
As for `Cc1cc(F)ccc1S(=O)(=O)N1CCCOC1CNC(=O)C(=O)NCCC1=CCCCC1` (stereo not drawn), the activation is -0.65%.
The figure for `C/C(=N\N=C(N)N)c1ccc(Cl)cc1` is -2.59%; for `COc1ccc(OCc2cn3c(C)cc(C)nc3n2)cc1` it is -0.2%.
For the molecule `CCOC(=O)c1oc2c(CN3CCN(C)CC3)c(O)ccc2c(=O)c1-c1ccc(Br)cc1`, the activation was -1.12%.
On to `Cc1ccc(C(=O)Nc2ccc(C)c(S(=O)(=O)N(C)C)c2)s1`, for which the activation is 0.14%.
Turning to `CCOC(=O)c1c(C)c(C(=O)NCCc2ccc(S(N)(=O)=O)cc2)c(C)n1CC`, the activation is -2.14%.
For the molecule `CC(C)(C)OC(=O)c1c(N)n(CCCN2CCCC2=O)c2nc3ccccc3nc12`, the activation was 3.75%.
Take `CNC(=S)NNC(=O)c1sccc1OCc1ccccc1`: the activation was -1.56%.
Turning to `COc1ccc(S(=O)(=O)NC(C)C(=O)Nc2cccc([N+](=O)[O-])c2)cc1` (stereo not drawn), the activation was -0.92%.
For the molecule `Cc1ccc(C(=O)NC(=S)NCCN2CCOCC2)cc1`, the activation was -1.71%.
Regarding `Cc1c(C(=O)c2cccc([N+](=O)[O-])c2)c2ccccn2c1CCC#N`, the activation is 0.65%.
As to `O=C(Oc1ccccc1Cl)c1ccc(N2CCOCC2)c([N+](=O)[O-])c1`, the activation is -1.48%.
In the case of `COc1ccccc1C1SCCN1C(=O)c1ccc([N+](=O)[O-])cc1` (stereo not drawn), the activation was 0.57%.
With `CCOc1ccc(C(=O)Nc2cc(OC)ccc2OC)cc1`, the activation is -2.67%.
In the case of `CCOc1ccccc1N(CC(=O)Nc1ccccc1C(=O)OC)S(C)(=O)=O`, the activation was -0.26%.
Regarding `CCN(c1ccccc1)S(=O)(=O)c1ccc(C(=O)Nc2nccs2)cc1`, the activation is -3.23%.
`C/C(CCC(=O)OC[C@H]1O[C@H](C#Cc2ccccc2)C=C[C@@H]1Oc1ccc(C)cc1)=N\OC[C@@H](O)[C@H]1O[C@@H]2OC(C)(C)O[C@@H]2[C@H]1O`: the activation was -0.18%.
`N=C(N)SCc1cccc2ccccc12`: the activation is -1.3%.
For the molecule `CC(=O)c1ccc(NC(=O)Nc2ccc([N+](=O)[O-])cc2C)cc1`, the activation is -1.71%.
The figure for `Cc1sc2nc(COC(=O)C(NC(=O)c3ccc(Cl)cc3Cl)C(C)C)[nH]c(=O)c2c1C` (stereo not drawn) is -1.47%; for `Cc1ccc(C)c(N2CCN(S(=O)(=O)c3ccc4c(c3)oc(=O)n4C)CC2)c1` it is -1.17%.
Take `COc1cccc(/C=N/NC(=O)CNC(=O)c2ccc(S(=O)(=O)N3CCOCC3)cc2)c1OC`: the activation was -1.42%.
With `CCNc1nc(NC(C)C)nc(N2CC(=O)N(CC(=O)OCC)C2=N)n1`, the activation is 0.96%.
The figure for `CCC(C)C(=O)Nc1cc([N+](=O)[O-])ccc1Cl` (stereo not drawn) is -0.24%; for `CCCCn1c(O)c(N=NC(=O)Cn2c(C(F)(F)F)nc3ccccc32)c2ccccc21` it is -0.64%; for `COc1ccc(C(=O)Cn2nnc(-c3ccc(N4CCOCC4)cc3)n2)cc1OC` it is -0.59%.
As for `COCC(=O)N=Nc1c(O)[nH]c2ccccc12`, the activation was -0.5%.
On to `Cn1c(=N)n(CC(O)c2ccccc2)c2ccccc21` (stereo not drawn), for which the activation is -3.54%.
For the molecule `C=CCn1c(CCNC(=O)c2cccs2)n[nH]c1=S`, the activation was -1.14%.
The figure for `COc1ccccc1N1N=C(c2cccs2)CC1c1ccccc1` (stereo not drawn) is 13.1% (active); for `O=S(=O)(Nc1ccccn1)c1ccc(Oc2ccccc2)cc1` it is -1.45%; for `N#Cc1ccccc1NC(=O)c1cccc(COc2ccc(Cl)cc2Cl)c1` it is -1.81%.
As to `COCCNC(=S)N/N=C/c1c(C)[nH]c2ccccc12`, the activation is -0.61%.
As to `OC(COc1cccc(OCC(O)CN2CCCC2)c1)CN1CCCC1` (stereo not drawn), the activation is -0.12%.
Consider `Cc1ccccc1N(C(=O)Cc1cccs1)C(C(=O)NC1CCCCC1)c1cn(C)nc1C` (stereo not drawn), for which the activation is -0.31%.
In the case of `OC(COCc1ccco1)CN1CCN(c2ccccc2)CC1` (stereo not drawn), the activation was -1.72%.
The figure for `O=C(CSc1ccccc1)Nc1cc(Cl)ccc1Oc1ccccc1` is -0.74%; for `CC(=O)NCCC(=O)Nc1nc(C)c(Cc2ccc3c(c2)OCO3)s1` it is -0.64%; for `CCOc1ccccc1C1C(C(=O)OC)=CN(C)C=C1C(=O)OC` it is 10.7% (active).
In the case of `CCN(/N=C/c1ccc(N(C)C)cc1)c1nc2ccccc2[nH]1`, the activation is -1.85%.
Turning to `CNC(=S)N/N=C/c1ccc(OCc2ccccc2)c(Br)c1`, the activation is 7.44% (active).
For the molecule `COc1ccc(C2=NN(C(=O)c3cccnc3)C(c3ccccc3)C2)cc1` (stereo not drawn), the activation is -0.17%.
With `O=C(Cc1cccs1)Nc1nnc(SCc2ccc(F)cc2)s1`, the activation is 1.11%.
